# Data reported in PubChem BioAssay (NCATS).
# Records with an inconclusive call do not appear. A call without a number means that no potency is given here. The source made the active and inactive calls. Calls follow the shape of the dose curve; as a rule, active = well fitted curve in the direction sought with a large enough effect; inconclusive = small, poorly fitted or top-dose-only effect, or another doubt; inactive = no such curve, though single readings can be large; an effect the other way counts as inactive or inconclusive.
# Target: N-terminal Xaa-Pro-Lys N-methyltransferase 1 (Homo sapiens) (UniProt Q9BV86)
# Test: qHTS Assay for Inhibitors of N-terminal methyltransferase 1 (NTMT1): LOPAC validation of the NTMT1 SAHH-coupled ThioGlo3 Assay (AID 1347143);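 also: SAH from peptide methylation measured as thiol fluorescence via SAHH coupling and ThioGlo3; nearly all actives have a fitted effect of over 70% in size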
# Conditions: recombinant NTMT1, SAHH-coupled ThioGlo3 fluorescence; series mostly up to 114 µM
# Outline: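 In this qHTS pilot against the LOPAC set, 125nM NTMT1 met compounds tested at multiple concentrations, and fluorescence was normalized to background.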
# Potency is read from the fitted curve at half-maximal effect.
# Chain of N-terminal Xaa-Pro-Lys N-methyltransferase 1 (Homo sapiens) (Q9BV86 whole entry, looked up): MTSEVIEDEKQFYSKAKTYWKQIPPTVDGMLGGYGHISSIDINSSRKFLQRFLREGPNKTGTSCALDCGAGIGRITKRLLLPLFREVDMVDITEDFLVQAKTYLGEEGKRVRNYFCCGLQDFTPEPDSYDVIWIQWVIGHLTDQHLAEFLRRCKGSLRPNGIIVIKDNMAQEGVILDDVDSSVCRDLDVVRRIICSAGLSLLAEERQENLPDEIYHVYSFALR
row,Structure (SMILES),Potency
1,CC(=O)NCCc1c[nH]c2ccccc12,inactive
2,NCCc1c[nH]c2ccccc12,inactive
3,CC[C@@H](C(N)=O)N1CCCC1=O,inactive
4,C[C@@H](N)Cc1cnc[nH]1,inactive
5,Cc1nccc2c1[nH]c1ccccc12,79.4 µM (active)
6,CCCN(CCC)C1CCc2ccc(O)cc2C1 (stereo unspecified),inactive
7,O=C1CCCN1CC#CCN1CCCC1,inactive
8,NC(CCP(=O)(O)O)C(=O)O (stereo unspecified),inactive
9,S=C(NC1CCCCC1)N1CCC(c2cnc[nH]2)CC1,inactive
10,c1ccc2sc(C3(N4CCCCC4)CCCCC3)cc2c1,inactive
11,NCc1cc(=O)[nH]o1,inactive
12,C#CCOC(=O)C1=CCCN(C)C1,inactive
13,O=C(O)Cc1cnc[nH]1,inactive
14,CCCN(CCC)[C@@H]1CCc2ccc(O)cc2C1,inactive
15,C/C=C(/C)C(=O)O[C@H]1C(C)=C2[C@H]([C@@H]1OC(=O)CCCCCCC)[C@@](C)(OC(C)=O)C[C@H](OC(=O)CCC)[C@@]1(O)[C@H]2OC(=O)[C@@]1(C)O,inactive
16,O=C(Cc1ccc(Cl)c(Cl)c1)N1CCCCC1CN1CCCC1 (stereo unspecified),inactive
17,COC(=O)[C@@H](N)CCCN=C(N)N[N+](=O)[O-],inactive

# Target: Furin (Homo sapiens) (UniProt P09958)
# Test: Furin counterscreen qHTS for Zika virus inhibitors (AID 1347149); also: nearly all actives have a fitted effect of over 70% in size
# Conditions: furin enzymatic counterscreen, fluorogenic substrate; series mostly up to 57.5 µM
# Outline: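 Counterscreen measures cleavage of 2 microM BOC-RVRR-AMC, below its ~15 microM Km, by 5 nM full-length human furin at pH 7.0 after a 15-min compound preincubation. Inhibition derives from the 15-min fluorescence increase at 37C.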
# Chain of Furin (Homo sapiens) (P09958 whole entry, looked up): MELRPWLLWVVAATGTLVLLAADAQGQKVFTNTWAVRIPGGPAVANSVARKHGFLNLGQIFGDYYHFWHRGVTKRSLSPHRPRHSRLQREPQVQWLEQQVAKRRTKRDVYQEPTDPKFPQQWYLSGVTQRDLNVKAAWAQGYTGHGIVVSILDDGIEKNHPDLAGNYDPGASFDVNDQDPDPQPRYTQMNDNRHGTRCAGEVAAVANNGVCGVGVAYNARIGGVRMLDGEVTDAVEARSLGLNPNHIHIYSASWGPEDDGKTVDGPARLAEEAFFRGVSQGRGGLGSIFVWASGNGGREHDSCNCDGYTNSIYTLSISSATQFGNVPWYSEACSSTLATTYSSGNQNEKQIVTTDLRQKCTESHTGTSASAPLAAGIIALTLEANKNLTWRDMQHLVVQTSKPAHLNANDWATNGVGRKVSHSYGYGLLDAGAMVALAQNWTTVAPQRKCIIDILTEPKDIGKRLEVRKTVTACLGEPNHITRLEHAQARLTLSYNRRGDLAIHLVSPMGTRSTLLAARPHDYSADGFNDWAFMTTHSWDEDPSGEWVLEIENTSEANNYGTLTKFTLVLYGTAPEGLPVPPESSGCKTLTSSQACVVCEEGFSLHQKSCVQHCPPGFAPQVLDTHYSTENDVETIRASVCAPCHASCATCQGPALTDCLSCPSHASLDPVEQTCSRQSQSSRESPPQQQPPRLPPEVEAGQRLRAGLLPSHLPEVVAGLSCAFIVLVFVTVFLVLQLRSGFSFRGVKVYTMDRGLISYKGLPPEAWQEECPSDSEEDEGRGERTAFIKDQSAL
row,Structure (SMILES),Potency
1,CC(=O)N(C)c1cccc(-c2ccnc3c(C(=O)c4cccs4)cnn23)c1,24.1 µM (active)
2,Nc1c(Cl)c(Cl)c(Cl)c(Cl)c1Cl,inactive
3,O=C(O)c1cc(Oc2ccc(C(F)(F)F)cc2Cl)ccc1[N+](=O)[O-],inactive

# System: Zika virus NS2B-NS3 protease (unlinked)
# Test: Optimization of GU AMC qHTS for Zika virus inhibitors: Unlinked NS2B-NS3 protease assay (AID 1347151); also: nearly all actives have a fitted effect of over 80% in size
# Conditions: recombinant ZIKV NS2B-NS3 protease, fluorogenic AMC substrate; series mostly up to 52.5 µM
# Outline: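 Fluorescence read-out (340 nm ex / 450 nm em) of AMC peptide cleavage, taken immediately and after 15 min at room temperature (~20% conversion). Enzyme was the unlinked NS2B–NS3 complex at 25 nM in Tris pH 8.0 buffer.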
row,Structure (SMILES),Potency
1,CCCN1CCO[C@@H]2c3cc(O)ccc3OC[C@H]21,inactive
2,CN[C@@H]1C[C@@H](c2ccc(Cl)c(Cl)c2)c2ccccc21,inactive
3,CC(=O)NCCc1c[nH]c2ccccc12,inactive
4,NCCc1c[nH]c2ccc(O)cc12,inactive
5,NCCc1c[nH]c2ccccc12,inactive
6,CC[C@@H](C(N)=O)N1CCCC1=O,inactive
7,C[C@@H](N)Cc1cnc[nH]1,inactive
8,Cc1nccc2c1[nH]c1ccccc12,26.7 µM (active)
9,CCCN(CCC)C1CCc2ccc(O)cc2C1 (stereo unspecified),inactive
10,O=C1CCCN1CC#CCN1CCCC1,inactive
11,NC(CCP(=O)(O)O)C(=O)O (stereo unspecified),inactive
12,c1ccc(CCCN2CCN(CCOC(c3ccccc3)c3ccccc3)CC2)cc1,inactive
13,S=C(NC1CCCCC1)N1CCC(c2cnc[nH]2)CC1,inactive
14,c1ccc2sc(C3(N4CCCCC4)CCCCC3)cc2c1,inactive
15,NCc1cc(=O)[nH]o1,inactive
16,C#CCOC(=O)C1=CCCN(C)C1,inactive
17,CNCCc1c[nH]c2ccc(O)cc12,inactive
18,O=C(O)Cc1cnc[nH]1,inactive
19,CCCN(CCC)[C@@H]1CCc2ccc(O)cc2C1,inactive
20,Oc1ccc2c3c1O[C@H]1c4[nH]c5c(c4C[C@@]4(O)[C@@H](C2)N(CC2CC2)CC[C@]314)C[C@@]1(O)[C@H]2Cc3ccc(O)c4c3[C@@]1(CCN2CC1CC1)[C@H]5O4,inactive
21,O=C(Cc1ccc(Cl)c(Cl)c1)N1CCCCC1CN1CCCC1 (stereo unspecified),inactive
22,COC(=O)[C@@H](N)CCCN=C(N)N[N+](=O)[O-],inactive
23,CC(Cc1ccc(O)cc1)NCC(O)c1cc(O)cc(O)c1 (stereo unspecified),inactive
24,CNCCc1ccc(O)c(O)c1,inactive
25,C[N+](C)(C)CC(=O)O,inactive

# System: Zika virus NS2B-NS3 protease
# Test: Primary screen GU AMC qHTS for Zika virus inhibitors (AID 1347154); also: nearly all actives have a fitted effect of over 70% in size
# Conditions: Zika NS2B-NS3 unlinked protease, AMC fluorogenic substrate; series mostly up to 54.1 µM
# Outline: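 Unlinked Zika NS2B hydrophilic domain/NS3 protease domain noncovalent complex (25 nM final) in 10 mM Tris-HCl pH 8.0, 0.01% Tween 20, with AMC peptide substrate. Fluorescence (ex 340, em 450 nm) change over 15 min, room temperature; percent inhibition fitted to 4-parameter Hill equation.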
row,Structure (SMILES),Potency
1,CC(=O)N(C)c1cccc(-c2ccnc3c(C(=O)c4cccs4)cnn23)c1,21.5 µM (active)
2,CCCN1CCO[C@@H]2c3cc(O)ccc3OC[C@H]21,inactive
3,CCOC(=O)c1cncn1[C@H](C)c1ccccc1,inactive
4,CC(=O)NCCc1c[nH]c2ccccc12,inactive
5,NCCc1c[nH]c2ccc(O)cc12,inactive
6,C[C@]12COC(=O)C[C@@H]1CC[C@@H]1[C@H]2CC[C@@]2(C)[C@H]1CC[C@]2(C)O,inactive
7,NCCc1c[nH]c2ccccc12,inactive
8,CC[C@@H](C(N)=O)N1CCCC1=O,inactive
9,C[C@@H](N)Cc1cnc[nH]1,inactive
10,Cc1nccc2c1[nH]c1ccccc12,26.7 µM (active)
11,Cc1cc(O)ccc1Cl,inactive
12,CCCN(CCC)C1CCc2ccc(O)cc2C1 (stereo unspecified),inactive
13,O=C1CCCN1CC#CCN1CCCC1,inactive
14,NC(CCP(=O)(O)O)C(=O)O (stereo unspecified),inactive
15,c1ccc(CCCN2CCN(CCOC(c3ccccc3)c3ccccc3)CC2)cc1,inactive
16,S=C(NC1CCCCC1)N1CCC(c2cnc[nH]2)CC1,inactive

row,Structure (SMILES),Potency
1,C[C@]12CCC(=O)C(O)=C1CC[C@@H]1[C@H]3CCC(=O)[C@@]3(C)CC[C@@H]12,inactive
2,c1ccc2sc(C3(N4CCCCC4)CCCCC3)cc2c1,inactive
3,NCc1cc(=O)[nH]o1,inactive
4,C#CCOC(=O)C1=CCCN(C)C1,inactive
5,O=C(O)Cc1cnc[nH]1,inactive
6,CCCN(CCC)[C@@H]1CCc2ccc(O)cc2C1,inactive
7,C/C=C(/C)C(=O)O[C@H]1C(C)=C2[C@H]([C@@H]1OC(=O)CCCCCCC)[C@@](C)(OC(C)=O)C[C@H](OC(=O)CCC)[C@@]1(O)[C@H]2OC(=O)[C@@]1(C)O,inactive
8,C=C[C@@H]1CN2CCC1C[C@H]2[C@H](O)c1ccnc2ccccc12 (stereo partly specified),inactive
9,Oc1ccc2c3c1O[C@H]1c4[nH]c5c(c4C[C@@]4(O)[C@@H](C2)N(CC2CC2)CC[C@]314)C[C@@]1(O)[C@H]2Cc3ccc(O)c4c3[C@@]1(CCN2CC1CC1)[C@H]5O4,inactive
10,O=C(Cc1ccc(Cl)c(Cl)c1)N1CCCCC1CN1CCCC1 (stereo unspecified),inactive
11,Nc1c(Cl)c(Cl)c(Cl)c(Cl)c1Cl,inactive
12,O=C(O)c1cc(Oc2ccc(C(F)(F)F)cc2Cl)ccc1[N+](=O)[O-],inactive
13,CC(C)Oc1cccc(NC(=O)c2ccccc2C(F)(F)F)c1,inactive
14,COC(=O)[C@@H](N)CCCN=C(N)N[N+](=O)[O-],inactive
15,CC(Cc1ccc(O)cc1)NCC(O)c1cc(O)cc(O)c1 (stereo unspecified),inactive
